Screening data (PubChem BioAssay)
KDM4E inh – qHTS Assay for Inhibitors of Human Jumonji Domain Containing 2E (JMJD2E). JMJD2E catalytic domain, FDH-coupled NADH fluorescence (FDH is formaldehyde dehydrogenase). Potency, µM (series often up to 57.1 µM), for inactives: at the highest dose activity change, negative = inhibition, actives largely listed as inhibitors. Lysine-specific demethylase 4E (Homo sapiens), B2RXH2. hit rate 1.6% among 230,000; active means well fitted inhibition curve with a large enough effect, not every such curve was filed as active; inconclusive means small, poorly fitted or top-dose-only effect, or another doubt; inactive means no such curve, though single readings can be large or run the other way;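 further: potency means the concentration at half of the fitted maximal effect; 0% = wells with enzyme and -100% = buffer wells without enzyme; nearly all actives have a fitted effect of over 50% in size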
Target sequence (B2RXH2 1-337 limits assumed): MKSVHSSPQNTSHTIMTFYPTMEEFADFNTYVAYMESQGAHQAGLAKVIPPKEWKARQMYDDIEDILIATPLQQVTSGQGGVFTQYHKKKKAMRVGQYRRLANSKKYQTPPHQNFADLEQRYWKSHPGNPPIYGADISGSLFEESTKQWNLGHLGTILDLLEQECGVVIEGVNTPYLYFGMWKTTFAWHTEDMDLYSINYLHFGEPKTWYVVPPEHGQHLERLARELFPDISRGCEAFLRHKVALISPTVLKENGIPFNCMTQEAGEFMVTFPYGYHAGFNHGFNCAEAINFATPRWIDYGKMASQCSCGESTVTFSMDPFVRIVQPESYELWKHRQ
HP1b chromo inh – HTS for Inhibitors of HP1-beta Chromodomain Interactions with Methylated Histone Tails; AID 540317, 2011; Potency, µM (top dose mostly 114 µM), without a hit: at the highest dose activity change, negative = inhibition, actives largely listed as inhibitors; hit rate 0.56% among 390,000; AlphaScreen HP1-beta / biotin-H3K9me3 peptide binding; further: potency means the concentration at half of the fitted maximal effect; nearly all actives have a fitted effect of over 70% in size
Target sequence (P83916 whole entry, looked up): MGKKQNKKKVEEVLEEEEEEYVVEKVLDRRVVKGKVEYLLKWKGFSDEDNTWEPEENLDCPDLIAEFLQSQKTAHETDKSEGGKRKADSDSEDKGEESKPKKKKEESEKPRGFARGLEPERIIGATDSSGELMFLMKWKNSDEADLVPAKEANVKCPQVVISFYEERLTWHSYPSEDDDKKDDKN
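AlphaScreen: HP1-beta (50 nM) preformed 30 min with biotin-H3(1-18)K9me3 peptide (50 nM) in PBS pH 7.4, 0.01% Tween-20. Compound added for 30 min at RT, then streptavidin donor/nickel chelate acceptor beads (10 ug/mL) for 30 min.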
L3MBTL1 block – qHTS Assay for the Inhibitors of L3MBTL1; Lethal(3)malignant brain tumor-like protein 1 (Homo sapiens), Q9Y468; AlphaScreen L3MBTL1–H3K9me1 peptide binding; Potency, µM (titrated, usually from 57.1 µM), without a hit: top-dose activity, negative = inhibition, usual class: inhibitors; hit rate 0.66% among 230,000; AID 485360, 2010; further: potency means the concentration at half of the fitted maximal effect; on the % scale 0 is the no-effect control and ±100 the full control effect; nearly all actives have a fitted effect of over 60% in size
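AlphaScreen proximity signal between nickel-chelate acceptor and streptavidin donor beads (final 10 ug/mL) reports binding of 50 nM L3MBTL1 to 75 nM biotin-H3 K9me1 peptide; complex incubated with compounds 30 min at room temperature; cefsulodin titration as control.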
JMJD2A Tudor inh – qHTS Assay for Inhibitors of JMJD2A-Tudor Domain | AlphaScreen JMJD2A-Tudor / H3K4me3 peptide binding | hit rate 4.4% among 390,000 | Potency, µM (highest dose often 114 µM), without a hit: at the top dose activity change, negative = inhibition, actives largely listed as inhibitors | AID 504339, 2011 | Lysine-specific demethylase 4A (Homo sapiens), O75164; further: potency means the concentration at half of the fitted maximal effect; on the % scale 0 is the no-effect control and ±100 the full control effect; nearly all actives have a fitted effect of over 50% in size
PI5P4K alpha inh – qHTS for Inhibitors of phosphatidylinositol 5-phosphate 4-kinase (PI5P4K). hit rate 1.2% among 330,000. max response, %. PI5P4Kalpha enzyme, ADP-Glo luminescence, 60 min; hits give low values. Phosphatidylinositol 5-phosphate 4-kinase type-2 alpha (Homo sapiens), P48426; active means max response of -50% or lower; inconclusive means between -30% and -50%; inactive means -30% or higher; further: value at the top dose of about 77 µM; on the % scale 0 is the no-effect control and ±100 the full control effect
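Enzyme plus substrate dispensed, test compounds pinned in, then ATP (5 microM final) added. After 60 min at RT, ADP-Glo reagent 1 for 45 min and reagent 2 for 30 min preceded luminescence imaging.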
BAZ2B block – qHTS Assay for Inhibitors of BAZ2B; Bromodomain adjacent to zinc finger domain protein 2B (Homo sapiens), Q9UIF8; Potency, µM (titrated, usually from 114 µM), for the others: top-dose activity change, negative = inhibition, hits mostly inhibitors; AlphaScreen BAZ2B-H3K14Ac peptide displacement; hit rate 4.4% among 360,000; further: potency means the concentration at half of the fitted maximal effect; on the % scale 0 is the no-effect control and ±100 the full control effect; nearly all actives have a fitted effect of over 60% in size
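BAZ2B (50 nM) with biotin-H3(5-23)K14Ac peptide (50 nM) in PBS pH 7.4, 0.01% Tween-20, preformed 30 min, then compound 30 min at room temperature; top concentration 110uM. AlphaScreen streptavidin donor/nickel chelate acceptor beads (10 ug/mL final), 20 min dark, signal read.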
Numbers without * were called inactive; ? = inconclusive; . = not tested or not shown; ! = not active in a repeat; [ ] = remark or other dose. Sampled rows, rich in hits. Any-hit rate of the full collection: about 5.7%. Unless noted, the call rests on the fitted dose curve; in most records, active means well fitted inhibition curve with a large enough effect; inconclusive means small, poorly fitted or top-dose-only effect; inactive means no such curve, though single readings can be large or run the other way.

SMILES	KDM4E inh	HP1b chromo inh	L3MBTL1 block	JMJD2A Tudor inh	PI5P4K alpha inh	BAZ2B block
Cc1cc([N+](=O)[O-])cc([N+](=O)[O-])c1NCC(C)C	-20%	40µM*	?	45µM*	3	13µM*
O=C(CCC1CCCN(C(=O)c2cncs2)C1)NCc1ccc(F)c(F)c1 (configuration not stated)	-10%	?	-18%	25µM*	-11	-12%
CN(C)c1ccc2cc(S(=O)(=O)O)cc(O)c2c1	.	?	.	50µM*	?	.
O=C(NCCc1ccccc1)C1CCN(C(=O)c2ccc(F)cc2)CC1	.	30%	1%	3%	-7	8%
CC1=C(SCc2ccccc2)C(=O)c2ccccc2C1=O	.	?	.	14µM*	?	.
O=c1[nH]cnc2nn(-c3ccccc3)nc12	?	52%	3%	-3%	-12	1%
COc1ccccc1NC(=O)C1=C(C)Nc2nc(SC)nn2C1c1ccccc1Cl (configuration not stated)	.	30%	.	-11%	.	-13%
CCOC(=O)c1ccccc1NC(=O)N(C(C)C)C1CCN(C(C)=O)CC1	.	43%	.	0%	.	13%
CN(C)c1ccc(C(=O)c2ccc(N(C)C)c(N)c2)cc1N	-1%	?	-16%	56µM*	-1	50µM*
CCc1cccc(OCCCCN(CC)CC)c1	-28%	-38%	.	3.5µM*	8	?
O=C1c2cccnc2-c2ncccc21	0%	21%	11%	-5%	1	2%
Cc1cc(C)cc(NC(=O)c2cc(CN3CCCC3)on2)c1	.	-17%	.	-33%	.	-22%
CC(=O)c1ccc(-n2c(-c3cc(-c4ccco4)[nH]n3)n[nH]c2=S)cc1	-8%	-11%	.	?	-57*	?
Cc1cc(/C=N/n2c(COc3ccccc3)nc3ccccc3c2=O)c(O)c([N+](=O)[O-])c1	?	?	5.6µM*	13µM*	-51*	4.5µM*
Cc1ccccc1Nc1cc(C)c2c(O)cccc2n1	-7%	15%	-10%	?	3	?
Cc1ccc(/C=C/C(=O)N2CCN(c3ccc(F)cc3)CC2)o1	-9%	-14%	-1%	-24%	2	?
Cc1ccc(CSCCNC(=O)C2CCN(S(=O)(=O)Cc3ccccc3)CC2)cc1	.	39%	.	-3%	.	-12%
COc1cc2c(cc1OC)CN(Cc1ccc(OC)c(C)c1OC)CC2	?	-56%	2%	1.6µM*	.	50µM*
Cc1ccc(-n2cccc2/C=C2\C(=N)N3N=C(c4ccco4)SC3=NC2=O)cc1	-19%	-3%	?	?	?	35µM*
N#Cc1ccccc1Sc1ccccc1C(=O)NCC(c1ccco1)N1CCCC1 (configuration not stated)	.	?	-7%	?	-10	50µM*
Cc1cccc(NC(=O)c2cc3c(=O)n(Cc4ccco4)ccc3nc2C)c1	.	-14%	.	-33%	.	-27%
COC(=O)c1cc(F)c(S(=O)(=O)N2CCN(S(=O)(=O)c3ccc4c(c3)OCCO4)CC2)cc1F	.	.	.	-7%	.	.
O=C1ON=C(c2ccccc2[N+](=O)[O-])/C1=C/c1cccc([N+](=O)[O-])c1O	.	30%	5%	?	-9	-2%
Cc1ccc(S(=O)(=O)Nc2c(Cl)c(Cl)c(O)c3ccccc23)cc1	.	.	-11%	.	.	45µM*
COc1ccc(C(=O)/C=C(/C)N(C)C)cc1	-1%	9%	0%	40µM*	7	-1%
SMILES	KDM4E inh	HP1b chromo inh	L3MBTL1 block	JMJD2A Tudor inh	PI5P4K alpha inh	BAZ2B block
CN(C)CCN(C(=O)c1ccc2c(c1)CCCC2)c1nc2cc3c(cc2s1)OCCO3	.	?	.	45µM*	0	-1%
CCN(CC)C(=O)N1CCN(C)CC1	25µM*!	-19%	.	56µM*	-3	?
Cc1ccc(NC(=O)CN2C(=O)C3(SCC(=O)N3c3cccc(Cl)c3)c3ccccc32)cc1C (configuration not stated)	.	9%	.	-31%	.	-5%[57.1 µM]
COc1ccc(C=O)cc1CSc1ccccn1	5%	29%	20%	3%	1	14%
COc1ccccc1NS(=O)(=O)c1ccc(C)c(NS(=O)(=O)c2cc(NC(C)=O)ccc2OC)c1	.	48%	.	-11%	0	.
CCCCCC/C(C)=C1/SC(=S)NC1=O	0%	-27%	-10%	-33%	-71*	-9%[57.1 µM]
CC[C@H](C)[C@@H]1NC(=O)c2cc([N+](=O)[O-])cc(I)c2SC[C@@H](C(N)=O)NC(=O)[C@H](CCCCN)NC1=O	-12%	1%	7%	?	-21	71µM*
CC(C)(C)NC(=O)C(c1cccnc1)N(C(=O)c1ccc(Cl)nc1)C1CCCC1 (configuration not stated)	0%	24%	?	0%	-5	56µM*
CS(=O)(=O)N(CC(=O)N1CCN(c2ccccc2)CC1)C1CCCCC1	6%	-15%	1%	50µM*	0	8%
COc1cccc(OCCOc2ccc(/C=C3/SC(=S)NC3=O)cc2)c1	.	?	.	56µM*	-85*	45µM*
O=c1c2ccccc2sn1-c1ccccc1F	.	.	.	.	-106*	.
Cc1cccc(N2CCN(C(=O)c3cn(C4CCCCC4)c(=O)c4c3c3ccccc3n4C)CC2)c1C	.	40%	.	-28%	.	-1%
Cc1cc(C)n2c(Nc3ccccc3C)c(-c3cccs3)nc2n1	.	15%	.	-11%	.	-26%
O=c1c2ccccc2sn1-c1ccc(S(=O)(=O)N2CCCCC2)cc1	.	?	.	8.9µM*	.	.
CSc1nc(S(=O)(=O)c2ccccc2)c(Cl)s1	9%	53%	1%	-11%	8	?
